This is part of a sample that, as a whole, favours compounds with a hit. Of some 83,000 tested, about 20% had one in any assay.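 Note: values are percent growth. 100 is the growth of untreated cells, values between 100 and 0 indicate rising inhibition; between -100 and 0 indicates cell death.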 Unmarked numbers belong to inactive results. Active and inactive are the calls of the source. How the source made its calls: active means growth percent below 10; inactive means the rest.

Some test systems named below: SK-MEL-2 melanoma; SN12C renal; UO-31 renal; TK-10 renal; ACHN renal; CAKI-1 renal; A498 renal; CCRF-CEM leukemia; MOLT-4 leukemia; RPMI-8226 leukemia; OVCAR-8 ovarian; OVCAR-5 ovarian; OVCAR-4 ovarian; IGROV1 ovarian; OVCAR-3 ovarian; HS 578T breast; NCI/ADR-RES ovarian; SR leukemia; SK-OV-3 ovarian.
Assay in all cases: NCI-60 one-dose screen, 48 h (100 = growth as untreated, 0 = no growth, -100 = all killed)
Common to all, as to conditions: 10 µM unless noted

Consider `Cc1nc2sccn2c1-c1csc(Nc2ccccc2Cl)n1`, for which the growth is 33.9% in the experiment on SK-MEL-2 melanoma; 57.1% with SN12C renal; 42.4% with UO-31 renal; 61% in the experiment on TK-10 renal; 58.9% in the experiment on ACHN renal; 34.6% in the experiment with CAKI-1 renal. The growth in the experiment on A498 renal was 31.5%; in the experiment with CCRF-CEM leukemia, 48.6%; in the experiment with MOLT-4 leukemia it was 17%; in the experiment with RPMI-8226 leukemia it was 38.9%; in the experiment on OVCAR-8 ovarian, 53%; in the experiment with OVCAR-5 ovarian it was 54.9%. Moreover, the growth with OVCAR-4 ovarian was 47.3%; in the experiment with IGROV1 ovarian, 60.5%; in the experiment on OVCAR-3 ovarian, 47.7%; with HS 578T breast, 76.7%; in the experiment with NCI/ADR-RES ovarian, 21.6%.
On to `COc1cc2oc(-c3cccc(NC(=O)Nc4ccc5c(c4)OCO5)c3)cc(=O)c2c(OC)c1OC`, for which the growth with SK-MEL-2 melanoma was 71.7%; in the experiment on SN12C renal it was 49.5%; in the experiment on UO-31 renal it was 17.8%; in the experiment with TK-10 renal, 56%; in the experiment with ACHN renal, 47.1%; in the experiment with CAKI-1 renal, 48.6%. Also, the growth was 77.1% in the experiment on A498 renal; 54.8% in the experiment with MOLT-4 leukemia; 33.3% in the experiment on SR leukemia; -1.59% (active) in the experiment on RPMI-8226 leukemia; 44.3% in the experiment on OVCAR-8 ovarian; 118% with OVCAR-5 ovarian. In addition, the growth in the experiment on OVCAR-4 ovarian was 69.1%; with IGROV1 ovarian it was 62.5%; in the experiment with OVCAR-3 ovarian, 56%; with HS 578T breast it was 59.4%; with NCI/ADR-RES ovarian it was 57.6%.
On to `CCCCCCCCCCCCCCCCC(Br)C(=O)O` (stereo unspecified), for which the growth in the experiment on SK-MEL-2 melanoma was 94.4%; in the experiment on SN12C renal, 102%; in the experiment on UO-31 renal it was 87.9%; in the experiment with TK-10 renal, 116%; in the experiment on ACHN renal, 96.6%; with CAKI-1 renal, 101%. For the same molecule, the growth was 94.7% with A498 renal; 97.5% in the experiment on MOLT-4 leukemia; 105% with SR leukemia; 84.6% in the experiment with RPMI-8226 leukemia; 103% in the experiment with OVCAR-8 ovarian; 97.8% in the experiment on OVCAR-4 ovarian. Besides, the growth in the experiment with SK-OV-3 ovarian was 118%; with IGROV1 ovarian, 125%; with OVCAR-3 ovarian it was 100%; with NCI/ADR-RES ovarian, 110%.
`COc1ccc(-c2nc3sccn3c2-c2ccnc(NCCCNS(=O)(=O)c3ccc4ccccc4c3)n2)cc1`: the growth with SK-MEL-2 melanoma was 84.6%; in the experiment with SN12C renal it was 79.5%; in the experiment with UO-31 renal, 60.7%; in the experiment on TK-10 renal, 89.8%; with ACHN renal, 60%; with CAKI-1 renal, 77.5%. Moreover, the growth in the experiment with CCRF-CEM leukemia was 53.8%; in the experiment on MOLT-4 leukemia, 47.5%; in the experiment on SR leukemia, 57%; in the experiment on RPMI-8226 leukemia, 54.9%; in the experiment with OVCAR-8 ovarian, 57.3%; in the experiment on OVCAR-5 ovarian, 132%. Moreover, the growth was 68.1% in the experiment on OVCAR-4 ovarian; 95.1% in the experiment on SK-OV-3 ovarian; 75.3% with IGROV1 ovarian; 82.7% in the experiment with OVCAR-3 ovarian; 92.1% with HS 578T breast; 53.5% with NCI/ADR-RES ovarian.
As for `CCCOC(=O)C1(O)CCCC1`, the growth with SK-MEL-2 melanoma is 90.8%; in the experiment on SN12C renal, 102%; in the experiment with UO-31 renal, 90.6%; in the experiment with TK-10 renal it was 98.8%; in the experiment on ACHN renal it was 94%; with CAKI-1 renal, 102%. Also, the growth in the experiment with A498 renal is 103%; with MOLT-4 leukemia, 93.1%; in the experiment with SR leukemia it was 94.4%; in the experiment on RPMI-8226 leukemia, 96.5%; in the experiment with OVCAR-8 ovarian it was 102%; in the experiment with OVCAR-5 ovarian, 87.2%. The growth is 102% in the experiment with OVCAR-4 ovarian; 111% in the experiment with SK-OV-3 ovarian; 107% in the experiment on IGROV1 ovarian; 129% in the experiment on OVCAR-3 ovarian; 108% with NCI/ADR-RES ovarian.
In the case of `CCC1CCc2nc3sc(C(=O)Nc4ccccc4F)c(N)c3cc2C1` (stereo unspecified), the growth is 52.1% with SK-MEL-2 melanoma; 89.8% in the experiment on SN12C renal; 77.5% with UO-31 renal; 73.7% in the experiment on TK-10 renal; 69.4% with ACHN renal; 53.2% with CAKI-1 renal. In addition, the growth is 44.7% with A498 renal; 40% with MOLT-4 leukemia; 16.8% in the experiment on SR leukemia; 47.5% in the experiment with RPMI-8226 leukemia; 83.3% with OVCAR-8 ovarian; 90.9% in the experiment on OVCAR-4 ovarian. The growth in the experiment with IGROV1 ovarian is 88.3%; in the experiment on HS 578T breast it was 70%; in the experiment with NCI/ADR-RES ovarian it was 62.5%.
Turning to `COc1ccc(-c2cn[nH]c2-c2cc(OC)c3c(c2)OCCO3)cc1`, the growth in the experiment with SK-MEL-2 melanoma is 9.5% (active); with SN12C renal, 29.6%; in the experiment with UO-31 renal, 50.4%; with TK-10 renal it was 57.8%; in the experiment with ACHN renal, 38%; in the experiment with CAKI-1 renal, 56.9%. The growth in the experiment on A498 renal was -13.4% (active); in the experiment with CCRF-CEM leukemia it was 17.4%; with MOLT-4 leukemia, 12%; with OVCAR-8 ovarian it was 26.1%; in the experiment with OVCAR-5 ovarian it was 48.1%; with OVCAR-4 ovarian it was 73.7%. Moreover, the growth in the experiment on IGROV1 ovarian was 50.2%; with OVCAR-3 ovarian it was -36.6% (active); in the experiment with HS 578T breast it was 3.05% (active); with NCI/ADR-RES ovarian, 9.78% (active).
Consider `O=S(=O)(NCCNc1nccc(-c2c(-c3ccccc3)nc3sccn23)n1)c1ccc(O)cc1`, for which the growth is 49.7% in the experiment with SK-MEL-2 melanoma; 40.3% with SN12C renal; 31.4% in the experiment with UO-31 renal; 62.2% in the experiment on TK-10 renal; 25.8% in the experiment on ACHN renal; 53.5% with CAKI-1 renal. The growth in the experiment with CCRF-CEM leukemia is 52.2%; in the experiment with MOLT-4 leukemia it was 28.7%; with SR leukemia, 18.2%; in the experiment with RPMI-8226 leukemia it was 52.8%; in the experiment on OVCAR-8 ovarian, 40.8%; in the experiment on OVCAR-5 ovarian, 87.1%. Besides, the growth is 56.5% with OVCAR-4 ovarian; 65.3% in the experiment on SK-OV-3 ovarian; 22% in the experiment with IGROV1 ovarian; 38.9% in the experiment on OVCAR-3 ovarian; 64.6% with HS 578T breast; 85.5% in the experiment on NCI/ADR-RES ovarian.
With `COc1cc(NCCCN=C(N)NC(N)=NC(C)C)c2ncccc2c1`, the growth in the experiment with SK-MEL-2 melanoma was 16.2%; with SN12C renal, 38.1%; with UO-31 renal, 69.1%; in the experiment with TK-10 renal it was 107%; with ACHN renal, 94%; in the experiment on CAKI-1 renal, 94.7%. The growth is 120% in the experiment on A498 renal; 57.7% with MOLT-4 leukemia; 75.2% in the experiment with SR leukemia; 52.5% with RPMI-8226 leukemia; 88.5% with OVCAR-8 ovarian; 57.6% in the experiment on OVCAR-5 ovarian. Moreover, the growth in the experiment on OVCAR-4 ovarian was 11.3%; with SK-OV-3 ovarian it was 93.7%; in the experiment with IGROV1 ovarian it was -12.8% (active); with OVCAR-3 ovarian, 8.99% (active); with NCI/ADR-RES ovarian it was 98.8%.

For the origin of these results see PubChem BioAssay (NCI).
